“And” between values parts separate entries of the source, which are not always exact repeats. Identical values can stand only once. Inconclusive results are not listed. The source made the active and inactive calls. Unless noted, calls come from the whole dose curve; as a rule, active = well fitted curve in the direction sought with a large enough effect; inconclusive = small, poorly fitted or top-dose-only effect, or another doubt; inactive = no such curve, though single readings can be large; an effect the other way counts as inactive or inconclusive.
Assays:
[1] = molecular target: T1, Hexokinase-4 (Homo sapiens) + Glucokinase regulatory protein (Homo sapiens) (UniProt P35557+Q14397); test: qHTS assay for inhibitors of recombinant human GCK-GKRP interaction: ADP-Glo assay (AID 743206);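 note: plate controls were DMSO plus enzyme for no effect and no enzyme for full effect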
T1 sequence (P35557 whole entry, looked up): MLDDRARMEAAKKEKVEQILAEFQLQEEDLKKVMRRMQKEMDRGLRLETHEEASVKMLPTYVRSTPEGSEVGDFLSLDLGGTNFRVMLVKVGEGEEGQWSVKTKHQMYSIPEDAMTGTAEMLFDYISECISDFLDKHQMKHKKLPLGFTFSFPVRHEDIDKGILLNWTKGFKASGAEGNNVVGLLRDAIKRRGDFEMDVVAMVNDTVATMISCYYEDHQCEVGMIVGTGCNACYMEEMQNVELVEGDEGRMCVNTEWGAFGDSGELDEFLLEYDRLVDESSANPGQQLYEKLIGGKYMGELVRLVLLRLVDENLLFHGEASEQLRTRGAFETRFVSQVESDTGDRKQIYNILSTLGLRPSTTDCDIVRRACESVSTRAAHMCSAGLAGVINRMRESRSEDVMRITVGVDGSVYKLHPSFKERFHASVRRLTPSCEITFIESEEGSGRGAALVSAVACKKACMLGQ
T1 sequence (Q14397 whole entry, looked up): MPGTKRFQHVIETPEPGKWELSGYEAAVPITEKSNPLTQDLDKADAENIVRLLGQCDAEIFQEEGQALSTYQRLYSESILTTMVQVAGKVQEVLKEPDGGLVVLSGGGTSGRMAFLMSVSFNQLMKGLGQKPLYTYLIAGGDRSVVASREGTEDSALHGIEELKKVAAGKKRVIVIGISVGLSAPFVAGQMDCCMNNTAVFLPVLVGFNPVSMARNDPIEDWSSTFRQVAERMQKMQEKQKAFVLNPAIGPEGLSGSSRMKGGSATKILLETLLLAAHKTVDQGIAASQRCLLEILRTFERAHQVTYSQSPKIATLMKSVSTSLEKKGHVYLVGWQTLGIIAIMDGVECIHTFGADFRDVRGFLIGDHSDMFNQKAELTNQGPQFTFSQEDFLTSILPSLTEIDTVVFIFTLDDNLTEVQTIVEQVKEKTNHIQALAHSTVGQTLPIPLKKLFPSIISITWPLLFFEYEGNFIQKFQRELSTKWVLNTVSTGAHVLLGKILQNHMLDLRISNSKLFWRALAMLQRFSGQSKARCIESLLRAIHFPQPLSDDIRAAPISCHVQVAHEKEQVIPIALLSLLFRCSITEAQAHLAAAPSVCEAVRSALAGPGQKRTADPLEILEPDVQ
In short: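 Pin-transferred compounds meet a 15 nM GST-GCK/15 nM FLAG-GKRP/2 uM S6P mix (dispense concentrations). ATP is then added to 0.4 mM final with 5 mM glucose, and the reaction runs 60 min at room temperature. ADP is quantified luminescently.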

[2] = molecular target: T1, Hexokinase-4 (Homo sapiens) + Glucokinase regulatory protein (Homo sapiens); test: qHTS assay for inhibitors of recombinant human GCK-GKRP interaction: HTRF assay (AID 743207);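 note: 0% = DMSO with GCK present and -100% = DMSO wells lacking GCK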
In short: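 HTRF read-out (ex 320 nm; 615/665 nm emission) after 60 min RT equilibration of 5 nM GST-GCK, 5 nM FLAG-GKRP, 2 uM S6P, compound and anti-FLAG/anti-GST detection antibodies; signal normalized between DMSO wells with and without GCK.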

[3] = qHTS Assay for Identifying Gametocytocidal Compounds (AID 743244);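 note: % is set by controls: 0 for no effect and ±100 for the full control effect; actives lower the fluorescent signal which means gametocytes are killed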; conditions: P. falciparum 3D7 stage III-V gametocytes, alamarBlue, 72 h; max response: stronger effect = lower value
In short: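 Fluorescence at Ex 525/Em 598 nm, recorded 24 h after alamarBlue addition, reports residual metabolic activity of 3D7 gametocytes (stages III–V) following 72 h compound exposure at 37 °C, 5% CO2.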

[4] = qHTS profiling of the MIPE4 collection as inhibitors of Plasmodium falciparum (3D7) proliferation (AID 743344; call rule not given here;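 note: scaled between DMSO vehicle wells and 0.29 µM artemisinin as full inhibition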); conditions: P. falciparum 3D7 in erythrocytes, SYBR Green DNA fluorescence, 72 h; at 28.5 µM (top of the series) unless noted
In short: (§1)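 Parasite DNA was quantified by SYBR Green I fluorescence (ex 485, em 535 nm) after overnight lysis in saponin/Triton buffer at room temperature. Cultures at 0.3% parasitemia and 2.5% hematocrit were first exposed to compound for 72 h at 37 C; signals were normalised to artemisinin (0.29 uM) and vehicle wells.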

[5] = qHTS profiling of the MIPE4 collection as inhibitors of Plasmodium falciparum (HB3) proliferation (AID 743347; call rule not given here;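 note: plate controls were DMSO vehicle wells for no effect and artemisinin wells for full effect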); conditions: P. falciparum HB3 in erythrocytes, SYBR Green DNA, 72 h; at 28.5 µM (top of the series) unless noted
In short: as §1

[6] = High-throughput drug toxicity screening in the BPDCN cell line Gen2.2 (AID 1224824; call rule not given here;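 note: cells exposed to compounds for 48 h before reading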); conditions: Gen2.2 BPDCN cells; at 45.8 µM (top of the series) unless noted
In short: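 CellTiter-Glo luminescence after 48 h compound exposure of Gen2.2 cells; percent activity set with DMSO as 100% and bortezomib (9.2 uM final) as 0%. Cells seeded at 500 per well, RPMI + 10% FBS, 37 °C.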

[7] = High-throughput drug toxicity screening in the BPDCN cell line Cal-1 (AID 1224825; call rule not given here); conditions: Cal-1 BPDCN cell viability, qHTS; at 45.8 µM (top of the series) unless noted
In short: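 CellTiter-Glo luminescence after 48 h compound exposure; percent activity scaled with DMSO as 100% and bortezomib (9.2 uM final) as 0%. Cal-1 cells seeded at 500/well in RPMI, 10% FBS, no phenol red.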

[8] = qHTS assay for measurement of the activity of small molecule inhibitors on Zika virus induced Caspase-3 activity in human iPSC derived neural progenitor cells (hNPCs) (AID 1224857); note: % of control where 0% means no effect; nearly all actives have a fitted effect of over 65% in size
In short: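 Zika virus (2 FFU/cell) infection of human iPSC-derived NPCs, 6 h, following 1 h compound preincubation. Read-out: Caspase-Glo 3/7 luminescence.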

[9] = qHTS assay for measurement of the activity of small molecule inhibitors on Zika virus induced Caspase-3 activity in human astrocytoma cells (AID 1224859);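 note: plate controls were ZIKV-infected untreated cells for no effect and uninfected cells for full effect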
In short: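 Caspase activation in ZIKV-infected SNB-19 cells (2 FFU/cell, 6 h) measured by Caspase-Glo 3/7 luminescence after 30 min RT; compound pre-incubated 1 h; normalised to uninfected and infected controls.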

[10] = qHTS Screen of the MIPE 4.0 Collection Against Ewings Sarcoma (RDES) (AID 1259252); note: nearly all actives have a fitted effect of over 35% in size; note: potency is the fitted concentration of half-maximal effect
In short: (§2)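 Dose series incubated 48 h with cells in RPMI plus 5% FBS, glutamine and penicillin/streptomycin; cell viability then quantified via CellTiter-Glo.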

[11] = qHTS Screen of the MIPE 4.0 Collection Against Ewings Sarcoma (EW8) (AID 1259255); note: nearly all actives have a fitted effect of over 35% in size; note: potency is the fitted concentration of half-maximal effect;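 for viability: 100% = DMSO-treated cells and 0% = medium-only wells without cells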
In short: as §2

[12] = qHTS profiling of the MIPE4 collection as inhibitors of Plasmodium falciparum (DD2) proliferation (Rep 2) (AID 743346; call rule not given here); conditions: P. falciparum Dd2 in erythrocytes, SYBR Green DNA, 72 h; at 28.5 µM (top of the series) unless noted
In short: as §1

[13] = qHTS Screen of the MIPE 4.0 Collection Against Ewings Sarcoma (TC71) (AID 1259253); note: nearly all actives have a fitted effect of over 40% in size; note: potency is the fitted concentration of half-maximal effect
In short: as §2

[14] = qHTS Screen of the MIPE 4.0 Collection Against Ewings Sarcoma (TC32) (AID 1259256); note: nearly all actives have a fitted effect of over 45% in size; note: potency is the fitted concentration of half-maximal effect
In short: as §2

[15] = qHTS assay for cell viability of HEK293 cells (AID 743288); conditions: ATP luminescence (CellTiter-Glo), 18 h; max response: stronger effect = lower value; note: potency is the fitted concentration of half-maximal effect; nearly all actives have a fitted effect of over 50% in size
In short: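 ATP luminescence (CellTiter-Glo) reports metabolically competent cell number after parental HEK293 cells, 2,000/well, were treated with DMSO-dissolved compounds for 18 h at 37 C; reagent incubation 30 min, room temperature.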

[16] = qHTS assay for cell viability of the p53RE-bla HCT-116 cell line (AID 743292); note: % is set by controls: 0 for no effect and ±100 for the full control effect; nearly all actives have a fitted effect of over 55% in size
In short: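 Compound-exposed HCT-116 (p53RE-bla) cells, 4,000 per well, were kept 16 h at 37 C following a 5 h preincubation. Cell number was estimated from total ATP by CellTiter-Glo luminescence read after 30 min at room temperature.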

[17] = qHTS profiling of the MIPE4 collection as inhibitors of Plasmodium falciparum (DD2) proliferation (AID 743345; call rule not given here); conditions: P. falciparum Dd2 in erythrocytes, SYBR Green DNA, 72 h; at 28.5 µM (top of the series) unless noted
In short: as §1

[18] = qHTS profiling for inhibitors of Plasmodium falciparum (3D7) proliferation (AID 743322);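 note: infected erythrocytes exposed to compound for 72 h before lysis; 100% = DMSO vehicle wells and 0% = 0.29 µM artemisinin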; conditions: P. falciparum 3D7 proliferation, at 28.7 µM (top of the series)
In short: as §1

[19] = qHTS profiling for inhibitors of Plasmodium falciparum (DD2) proliferation (AID 743323; call rule not given here); conditions: at 28.7 µM (top of the series), lower = more inhibition
In short: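 Parasite DNA quantified by SYBR Green fluorescence (ex 485, em 535 nm) after saponin/Triton lysis and overnight dark incubation. Cultures: 0.3% parasitemia, 2.5% hematocrit, 72 h, 37 C; data scaled between DMSO and 0.29 uM artemisinin.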

[20] = qHTS profiling for inhibitors of Plasmodium falciparum (HB3) proliferation (AID 743324); conditions: Plasmodium falciparum HB3 blood-stage proliferation; at 28.7 µM (top of the series);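 note: 100% = DMSO vehicle wells and 0% = artemisinin-treated control wells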
In short: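 SYBR Green fluorescence (485 ex/535 em) of lysed cultures, incubated overnight at room temperature in the dark, quantifies parasite DNA. Infected erythrocytes at 0.3% parasitemia and 2.5% hematocrit were exposed 72 h; values normalized to DMSO and 0.29 uM artemisinin controls.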

Compound	Potency [1]	Potency [2]	max response [3]	parasite growth, % of DMSO control [4]	growth, % of control [5]	cell viability, % of control (lower = more cytotoxic) [6]	viability (% of control) [7]	Potency [8]	Potency [9]	Potency [10]	Potency [11]	parasite growth, % of control (lower = inhibition) [12]	Potency [13]	Potency [14]	Potency [15]	Potency [16]	parasite growth remaining, % of DMSO control (lower = more inhibition) [17]	remaining parasite growth % (stronger effect = lower value) [18]	activity, percent of control [19]	remaining proliferation (% of control), lower = more inhibition [20]
CCC1(C)CC(=O)NC1=O (stereo not drawn)	inactive	inactive	19% (inactive) and 33% (inactive)	99.5%	102%	184%	128%	inactive	inactive	inactive	inactive	–	–	–	–	–	–	–	–	–
CC(C)NCC(O)COc1ccc(CCOCC2CC2)cc1 (stereo not drawn)	inactive	–	-0.0756% (inactive) and 27.3% (inactive)	77%	57.9%	88.1%	97%	inactive	inactive	inactive	–	46.9%	inactive	inactive	–	–	–	–	–	–
CCc1cccc2c3c([nH]c12)C(CC)(CC(=O)O)OCC3 (stereo not drawn)	inactive	inactive	10.8% (inactive) and -5.14% (inactive)	71%	94.1%	138%	128%	inactive	inactive	inactive	inactive	85%	–	inactive	–	–	–	–	–	–
CC(COc1ccccc1)N(CCCl)Cc1ccccc1 (stereo not drawn)	inactive	inactive	–	90.3%	–	82.3%	45%	inactive	inactive	inactive	inactive	27%	inactive	inactive	35.5 µM (active)	inactive	26.2%	–	–	–
CN(C)CCCN1c2ccccc2CCc2ccc(Cl)cc21	inactive	inactive	–	19.3%	21.5%	29.4%	11.8%	inactive	inactive	0.662 µM (active)	2.96 µM (active)	24.6%	0.743 µM (active)	2.96 µM (active)	–	–	–	–	–	–
O=c1c(O)c(-c2ccc(O)c(O)c2)oc2cc(O)cc(O)c12	inactive	inactive	–	12.8%	11.6%	108%	34.4%	inactive	inactive	10.5 µM (active)	13.2 µM (active)	9.46%	18.7 µM (active)	20.9 µM (active)	–	–	–	26.9% and 12.7%	8.52% and 5.2%	1.74% and 5.43%
CC1(C)O[C@H]2CC(=O)OC[C@]23[C@H]2CC[C@@]4(C)[C@H](c5ccoc5)OC(=O)[C@H]5O[C@]54[C@]2(C)C(=O)C[C@@H]13	–	–	0.83% (inactive)	86.6%	107%	131%	118%	inactive	inactive	inactive	inactive	82%	inactive	inactive	–	–	122%	–	–	–
